This excerpt belongs to a sample that is enriched for hits.
BL2 CD40 inh: CD40 pathway inhibition in BL2 cells; 83,000 tested, 0.94% active; BL2 NF-kB luciferase reporter, CD40L-induced, 4 h; inhibition, % at 10 µM;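 active = mean inhibition of at least 50% with a set share of replicates also reaching that level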;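 note: 0% = neutral control wells and 100% = IKK inhibitor VII at 50 µM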
The depositor's hits bear a star; ! = a repeat was not active; [ ] = remark or other dose.

SMILES | BL2 CD40 inh
Cc1cc(C)n2nc(S(=O)(=O)N(C)Cc3ccccc3)nc2n1 | 4
C[C@H]1CN([C@@H](C)CO)C(=O)c2c(c3ccccc3n2C)-c2ccccc2CO[C@H]1CN(C)Cc1ccc(C(F)(F)F)cc1 | 4
N#Cc1cccc(-c2ccc([C@@H]3[C@H]4CN(C(=O)Nc5cccc(F)c5)CCCCN4[C@H]3CO)cc2)c1 | 18[25 µM]
COc1ccccc1CNC(=O)C[C@H]1CC[C@@H]2[C@H](COc3ccc(NC(C)=O)cc3C(=O)N2C)O1 | 3[25 µM]
CCOC(=O)c1c(NC(=O)CN2CCCCC2)sc(CN(C)C)c1-c1ccccc1 | 23
O=C(CN1C(=O)c2cccc3cccc1c23)Nc1ccccc1C(=O)NCc1ccco1 | 5
O=C(Nc1ncccc1O)c1ccc(OCC2CCCO2)cc1 (stereo not given) | 39
Cc1ccnc(Sc2ccc([N+](=O)[O-])cn2)n1 | -15
c1cc(-c2cnn3cc(-c4ccc(OCCN5CCCCC5)cc4)cnc23)ccn1 | 87*[25 µM]
O=C(NCCNc1ccnc2cc(Cl)ccc12)c1ccccc1F | 37*
O=C(CN1C(=O)c2ccccc2S1(=O)=O)Nc1ncc(Cl)cc1Cl | 56*
Cc1ccc(-c2nnc(-c3ccc4c(c3)OCO4)o2)cc1 | -65
COc1ccc(S(=O)(=O)NCC(=O)N(CC(=O)NC(C)(C)C)Cc2cccs2)cc1 | 6
C[C@]12CCC(=O)C=C1CC[C@@H]1[C@@H]2[C@@H](O)C[C@@]2(C)[C@H]1CC[C@]2(O)C(=O)COC(=O)CCC(=O)O | 24
COc1ccc(C#Cc2ccc([C@@H]3[C@H](CO)N4CCCCN(C)C[C@@H]34)cc2)cc1 | -52[25 µM]
O=C(C[C@@H]1CC[C@@H]2[C@H](COC[C@H](O)CN2Cc2ccc3c(c2)OCO3)O1)Nc1ccc(-c2ccccc2)cc1 | 2
Fc1ccc(-c2nnc(Cc3nnc(-c4ccc(F)cc4)o3)o2)cc1 | 5
N#C[C@H]1[C@H](c2ccccc2C2=CCCC2)[C@H](CO)N1C(=O)NC1CCCC1 | 7
C[C@H](CO)N1C[C@H](C)[C@H](CN(C)Cc2ccc3c(c2)OCO3)OCc2ccccc2-c2c(n(C)c3ccccc23)C1=O | 5[25 µM]
COc1cc(N2C(=O)C=CC2=O)ccc1N1C(=O)C=CC1=O | 109*
C[C@H]1CCCCO[C@H](CN(C)Cc2ccc(C(F)(F)F)cc2)[C@@H](C)CN([C@@H](C)CO)C(=O)c2cc(NC(=O)Nc3cccc4ccccc34)ccc2O1 | 53*[25 µM]
CCCC(=O)N1CC2(CCC)CN(C(=O)CCC)CC(CCC)(C1)C2=O | 7
CCOc1ccc(C(=O)COC(=O)C2COc3ccccc3O2)cc1 (stereo not given) | 1
O=C(Nc1ccc2c(c1)OCCO2)c1ccccn1 | 78*
CCCCn1c(NC(C)=O)c(C#N)c2nc3ccccc3nc21 | -1
SMILES | BL2 CD40 inh
C[C@H]1CCCCO[C@@H](CN(C)Cc2ccncc2)[C@@H](C)CN([C@@H](C)CO)C(=O)c2cc(NS(=O)(=O)c3ccc(Cl)cc3)ccc2O1 | 11[25 µM]
CCOC(=O)C1CCN(C(=O)c2cccnc2)CC1 | 6
C=CCOc1ccc2c(c1)CCC1C2CCC2(C)C(O)C(O)CC12 (stereo not given) | -111
CCCCCOC(=O)Nc1nnc(CCC)s1 | -17
Cc1nnc(NC(=O)c2ccc(N3CCCC3=O)cc2)s1 | -39
O=S(=O)(Nc1ccc2cn[nH]c2c1)c1cc(Br)ccc1Br | 9
COc1ccc(C(=O)NC2CCCCCC2)cc1S(=O)(=O)N1CCCC1 | 21
Cc1ccc(CN(C)C(=O)CCc2c[nH]c3ccccc23)o1 | -1
O=C(Nc1nc2ccccc2s1)c1ccc(F)cc1 | -80
COC(=O)c1ccc(CSc2cc(C)c3ccccc3n2)o1 | 66*
COc1cc2cc(-c3ccc(O)cc3O)nc(C)c2cc1OC | 4
CCCCCCCCNC(C)C(O)c1ccc(SC(C)C)cc1 (stereo not given) | 39*
Cc1cc(C(=O)CSc2nnc(N)s2)c(C)n1Cc1ccco1 | -25
O=C(COc1cccnc1[N+](=O)[O-])Nc1c(Cl)cccc1Cl | 5
O=C(Cc1ccccc1)N1C[C@H]2[C@@H](c3ccccc31)[C@@H](CO)N2S(=O)(=O)c1ccccc1 | 3[25 µM]
O=C(CSC1=NS(=O)(=O)c2cc(Cl)ccc2N1)NCc1ccccc1 | 20
NCC12CC3CC(C1)CC(CN)(C3)C2 | -6
O=C(CCNC(=O)c1ccc(Cl)cc1)Nc1ccc(S(=O)(=O)N2CCCCC2)cc1 | 16
N#Cc1ccc(-c2ccc(C3[C@@H]4CN(C(=O)c5cccnc5)C[C@H]3N4)cc2)cc1 (stereo not given in full) | 2[25 µM]
Nc1ccc2nc(Cc3ccccc3)[nH]c2c1 | 1
O=C(c1ccc2c(c1)OCO2)N1C[C@@H]2N[C@H](C1)C2c1ccc(/C=C/c2ccccc2)cc1 (stereo not given in full) | 14[25 µM]
C[C@@H]1CN([C@@H](C)CO)C(=O)c2cc(-c3cccc(C(=O)N(C)C)c3)cnc2O[C@H]1CN(C)C(=O)Cc1ccccn1 | -1[25 µM]
C=CCN1C(=O)c2ccc(C(=O)N3CCN(S(=O)(=O)c4cc(C)ccc4C)CC3)cc2C1=O | -1
O=C(NC1=NCCS1)c1ccc(N2CCCC2=O)cc1 | -32
Cc1ccc(C(=O)NCCCNC(=O)c2ccco2)cn1 | 5
SMILES | BL2 CD40 inh
Cc1ccccc1S(=O)(=O)N1[C@@H]2CNC[C@H]1C2c1ccc(-c2cncnc2)cc1 (stereo not given in full) | -1
CN1CCN(S(=O)(=O)c2cccc(C(=O)NCCOc3ccccc3)c2)CC1 | -1
COc1ccc(OC)c(NC(=O)CCCC(=O)NC2CCCCC2)c1 | 14
C/C=C/c1ccc([C@@H]2[C@H](CO)N(C(C)=O)[C@H]2CN(C(=O)COC)C(C)C)cc1 | -3[25 µM]
Cc1noc(/C=C/c2ccccn2)c1[N+](=O)[O-] | 42*
COc1ccc(OCC(=O)OCC(=O)N2C(C)CCCC2C)cc1 (stereo not given) | 7
CCOC(=O)COc1ccc2nsnc2c1Cl | 9
COc1ccc(C#Cc2ccc([C@@H]3[C@@H](CO)N4CCCCN(C)C[C@H]34)cc2)cc1 | -54[25 µM]
CC(=O)N1[C@H](CN(C(=O)c2cccc(F)c2)C(C)C)[C@@H](c2ccccc2)[C@@H]1CO | -10[25 µM]
